In the library only some 1.8% were active in any assay of this set; here they are far more common.
Autofluor Jurkat: compound autofluorescence on Jurkat cells, primary screen, artefact control for VLA-4 allosteric ligand project, cell-based, flow cytometry | active compounds read high; 1 = vehicle-only cell background | fluorescence ratio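 (tested at 10 µM compound in the well)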 | hit rate 0.61% among 24,000 | AID 576, 2007;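 active means fluorescence ratio above 2.44, which is 1 plus 3 SD of all ratios; inconclusive means signal too bright to measure linearly, ratio around 10 or more; inactive means fluorescence ratio below 2.44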;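 further: green fluorescence of cells measured with 488 nm excitation and 530 nm emission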
FPR ligand: human FPR ligands by binding competition, primary screen, cell-based, FPRL1 counter-screen, flow cytometry; FPR-expressing cells, fluorescent ligand binding; hit rate 0.74% among 24,000; inhibition, % (no concentration beside the values); fMet-Leu-Phe receptor (Homo sapiens), P21462
VLA-4 agonist: enhancers of LDV-FITC binding to VLA-4 integrin, primary screen, Jurkat cells, flow cytometry; Integrin alpha-4 (Homo sapiens), P13612; activation, % at 10 µM (by protocol); 24,000 tested, under 10 active; AID 528, 2006;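 active means fluorescent ligand binding to cells raised by more than 40% of the manganese-induced maximum; inconclusive means compound's own fluorescence above 85% of the ligand control signal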
VLA-4 antagonist: inhibitors of LDV-FITC binding to Mn2+-activated VLA-4, primary screen, Jurkat cells. Integrin alpha-4 (Homo sapiens), P13612. LDV-FITC binding with Mn2+, flow cytometry; 100% = Mn2+-driven binding gain fully reversed. inhibition, % at 10 µM (by protocol). hit rate 0.2% among 24,000;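 active means inhibition above 50%; inconclusive means compound itself fluorescent, judged against control cell fluorescence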
FPRL1 binder: human FPRL1 ligands by binding competition, primary screen, cell-based, FPR counter-screen, flow cytometry; N-formyl peptide receptor 2 (Homo sapiens), P25090; FPRL1-expressing cells, fluorescent ligand binding inhibition; hit rate 0.3% among 24,000; inhibition, % (concentration not given with the values)
Target sequence (P25090 whole entry, looked up): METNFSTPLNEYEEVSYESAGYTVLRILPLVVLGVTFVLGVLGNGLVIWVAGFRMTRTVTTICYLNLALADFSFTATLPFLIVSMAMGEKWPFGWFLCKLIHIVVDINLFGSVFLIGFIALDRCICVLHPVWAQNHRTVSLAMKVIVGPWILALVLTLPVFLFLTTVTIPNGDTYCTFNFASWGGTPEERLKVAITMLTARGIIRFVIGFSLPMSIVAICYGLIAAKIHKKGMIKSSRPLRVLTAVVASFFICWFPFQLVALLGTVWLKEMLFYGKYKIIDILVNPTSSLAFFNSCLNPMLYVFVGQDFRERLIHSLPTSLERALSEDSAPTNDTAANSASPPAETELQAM
Large screens that a line does not name were inactive. Unless noted, no stated cut-off is given here; in the data, active means inhibition above about 30%; inconclusive means no clear call, values can overlap the other calls; inactive means below that.

COc1ccc(CCN2CCC(Nc3nc4ccccc4n3Cc3ccc(F)cc3)CC2)cc1	Autofluor Jurkat 2.6, VLA-4 agonist inconclusive, VLA-4 antagonist inconclusive
Cc1ccc(C(=O)C2=C(O)C(=O)N(Cc3ccccc3)C2c2cccnc2)o1 (stereo not given)	FPR ligand 32 (no result: Autofluor Jurkat, VLA-4 agonist, VLA-4 antagonist)
CCCCn1c(NC(=O)c2ccccc2Cl)c(C#N)c2nc3ccccc3nc21	none (no result: Autofluor Jurkat, VLA-4 agonist, VLA-4 antagonist)
CCOc1cccc(/C(O)=C2/C(=O)C(=O)N(Cc3ccco3)C2c2ccncc2)c1 (stereo not given)	FPR ligand 48.2 (no result: Autofluor Jurkat, VLA-4 agonist, VLA-4 antagonist)
COc1cccc(C2C(C(=O)c3ccco3)=C(O)C(=O)N2CCCN2CCOCC2)c1OC (stereo not given)	none (no result: Autofluor Jurkat, VLA-4 agonist, VLA-4 antagonist)
CCn1c2ccccc2c2cc(N)ccc21	Autofluor Jurkat 3.4, VLA-4 agonist inconclusive, VLA-4 antagonist inconclusive
COc1cc(C2C(C(=O)c3ccco3)=C(O)C(=O)N2c2cc(C)on2)cc(Br)c1O (stereo not given)	FPR ligand 39, FPRL1 binder 31 (no result: Autofluor Jurkat, VLA-4 agonist, VLA-4 antagonist)
CCNc1nc(NC(C)C)nc(N(C#N)CCOc2ccc(Cl)cc2Cl)n1	none
COc1ccccc1N1CCN(C(=O)c2sc3nc(-c4ccccc4)cn3c2C)CC1	Autofluor Jurkat 3.2, VLA-4 agonist inconclusive, VLA-4 antagonist inconclusive
COc1ccc(/C(O)=C2\C(=O)C(=O)N(Cc3ccco3)C2c2cc(OC)ccc2OC)cc1 (stereo not given)	none (no result: Autofluor Jurkat, VLA-4 agonist, VLA-4 antagonist)
O=C(NCc1cccnc1)C1c2ccccc2C(=O)N1C1CCCCCCC1 (stereo not given)	FPR ligand 47.6
COc1ccc2nc(NC(=O)C3CCCN(S(=O)(=O)c4cccc5nonc45)C3)sc2c1 (stereo not given)	Autofluor Jurkat 2.6, VLA-4 agonist inconclusive, VLA-4 antagonist inconclusive
CCOc1cc2[nH]c(=O)n(CCCCC(=O)NC3CCCCC3)c(=O)c2cc1OCC	none
CCN(C(=O)c1coc(=O)c2ccccc12)c1cc(OC)ccc1OC	VLA-4 agonist inconclusive, VLA-4 antagonist inconclusive
Cc1cc(N2C(=O)C(O)=C(C(=O)c3ccco3)C2c2cccnc2)no1 (stereo not given)	FPRL1 binder 30 (no result: Autofluor Jurkat, VLA-4 agonist, VLA-4 antagonist)
CN(CCNC(=O)C1CC(=O)N(C2CCCC2)C1)Cc1ccccc1 (stereo not given)	none
COc1ccccc1-c1cc(C(=O)N2CCN(c3ccccc3OC)CC2)no1	none
COc1ccc(C2C(C(=O)c3ccc(C)o3)=C(O)C(=O)N2c2cc(C)on2)cc1OC (stereo not given)	none (no result: Autofluor Jurkat, VLA-4 agonist, VLA-4 antagonist)
COc1ccccc1C1/C(=C(/O)c2ccccc2)C(=O)C(=O)N1CC(C)C (stereo not given)	FPR ligand 63.0
CCC(=O)Nc1cc2nn(-c3ccccc3)nc2cc1Cl	none
CCCc1cc(=O)n2[nH]c(C)c(-c3ccccc3)c2n1	FPR ligand 35 (no result: Autofluor Jurkat, VLA-4 agonist, VLA-4 antagonist)
CCOC(=O)N1CCN(C(=O)c2ccc3c(SCC(=O)O)c4c(nc3c2)CCC4)CC1	none
FC(F)(F)c1ccc(N2CCOCC2)c(Nc2nc3ccccc3n3cnnc23)c1	Autofluor Jurkat 2.7, VLA-4 agonist inconclusive, VLA-4 antagonist inconclusive
O=C(C1=C(O)C(=O)N(CCOCCO)C1c1cccs1)c1cccs1 (stereo not given)	FPR ligand 71 (no result: Autofluor Jurkat, VLA-4 agonist, VLA-4 antagonist)
CCCSc1nnc(Cn2c(=O)sc3ccccc32)n1-c1ccccc1	none
CN1CC=C2C(C#N)=C(N)C(C#N)(C#N)C(Cc3ccccc3)C2C1 (stereo not given)	Autofluor Jurkat 2.59, VLA-4 agonist inconclusive, VLA-4 antagonist inconclusive
COc1cccc(CNC(=O)Cn2cc3c(n2)CCCC3)c1	FPR ligand 40
CCC(C)NC(=O)C1CCCN(S(=O)(=O)c2ccc(-n3cnnn3)cc2)C1 (stereo not given)	none
COc1ccccc1Cn1c(-c2ccco2)nc2nc3ccccc3nc21	Autofluor Jurkat 2.6, VLA-4 agonist inconclusive, VLA-4 antagonist inconclusive
O=C(CN1C(=O)CCSc2ccccc21)Nc1ccc(F)cc1	none
CCOC(=O)C1=C(C)N=c2s/c(=C\c3cccn3C)c(=O)n2C1c1cccc(OC)c1OC (stereo not given)	Autofluor Jurkat 7.8, VLA-4 agonist inconclusive, VLA-4 antagonist inconclusive
O=C(Cn1cc2c(n1)CCCC2)NCc1cccc(Cl)c1	none

High-throughput results as filed in PubChem.
